Reference: PubChem BioAssay AID1159580 (chemical genetic matrix, 2015)
Several values for one entry are separate records, joined by “and”; a condition that tells them apart may be missing. Equal values may be shown once. Hit rate of the full screen: of about 5,500 compounds, about 2,000 (36%) were called active. Another 18% or so got no clear call; they are omitted. Cut-off read from the data, not from the text of the source: active = normalized growth mostly below about 0.91 (no sharp cut-off); inconclusive = no clear call, values can overlap the other calls; inactive = mostly above about 0.92. Some of the results follow.

Assay: chemical genetic growth profiling, strain panel (AID 1159580);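 note: tested at 20 µM; growth read once vehicle control cultures reached saturation at 30 °C; 1 = growth at the plate median or of vehicle wells; lower values mean less growth of the strain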
Conditions: S. cerevisiae deletion strains, growth OD

Measured: normalized growth

CN(Cc1cc(Br)cc(Br)c1N)C1CCCCC1
inactive: locus YAL021C, strain ccr4, hits give low values 0.979 | locus YAL026C, strain drs2, hits give low values 1.03 | locus YAL030W, strain snc1, hits give low values 1.06 | locus YBL061C, strain skt5, hits give low values 1.03 | locus YBR009C, strain hhf1, hits give low values 1 | locus YBR021W, strain FUR4, hits give low values 0.948 | locus YBR023C, strain chs3, hits give low values 1.03 | locus YBR171W, strain sec66, hits give low values 1.06 | locus YBR229C, strain ROT2, hits give low values 1.01 | locus YBR231C, strain swc5, hits give low values 1.02 | locus YBR279W, strain paf1, hits give low values 1.02 | locus YCL011C, strain gbp2, hits give low values 1.02 | locus YCL016C, strain dcc1, hits give low values 1.01 | locus YCL029C, strain bik1, hits give low values 1.02 | locus YCL061C, strain MRC1, hits give low values 1.01 | locus YCL069W, strain vba3, hits give low values 1.03 | locus YCR088W, strain abp1, hits give low values 1.05 | locus YDL005C, strain med2, hits give low values 1.07 | locus YDL035C, strain GPR1, hits give low values 0.943 | locus YDL040C, strain nat1, hits give low values 1.03 | locus YDL074C, strain BRE1, hits give low values 0.954 | locus YDL101C, strain DUN1, hits give low values 0.999 | locus YDL134C, strain PPH21, hits give low values 1 | locus YDL185W, strain tfp1, hits give low values 1.02 | locus YDL192W, strain arf1, hits give low values 1.02 | locus YDR001C, strain nth1, hits give low values 1.03 | locus YDR069C, strain doa4, hits give low values 0.983 | locus YDR101C, strain arx1, hits give low values 0.999 | locus YDR137W, strain rgp1, hits give low values 1.03 | locus YDR159W, strain sac3, hits give low values 1.09 | locus YDR162C, strain NBP2, hits give low values 1.02 | locus YDR195W, strain ref2 1.13 | locus YDR297W, strain sur2, hits give low values 1.03 | locus YDR318W, strain mcm21, hits give low values 0.982 | locus YDR334W, strain swr1, hits give low values 1.03 | locus YDR335W, strain msn5, hits give low values 1.02 | locus YDR388W, hits give low values 1.01 | locus YDR392W, strain spt3, hits give low values 0.975 | locus YDR502C, strain sam2, hits give low values 0.996 | locus YEL003W, strain gim4, hits give low values 1.01 | locus YEL037C, strain rad23, hits give low values 1.03 | locus YEL061C, strain CIN8 (second series), hits give low values 0.991 | locus YEL061C, strain CIN8, hits give low values 0.975 | locus YER015W, strain faa2, hits give low values 1.03 | locus YER016W, strain bim1, hits give low values 0.988 | locus YER110C, hits give low values 1.03 | locus YER111C, strain swi4, hits give low values 1.04 | locus YER155C, strain BEM2 (second series), hits give low values 1.03 | locus YER155C, strain BEM2, hits give low values 1.01 | locus YER167W, strain BCK2, hits give low values 1.02 | locus YFR010W, strain ubp6, hits give low values 0.994 | locus YGL078C, strain dbp3, hits give low values 1.02 | locus YGL086W, strain mad1, hits give low values 0.967 | locus YGL167C, strain pmr1, hits give low values 1.03 | locus YGL173C, strain kem1, hits give low values 0.995 | locus YGL227W, strain vid30, hits give low values 1.04 | locus YGL240W, strain doc1, hits give low values 0.965 | locus YGL248W, strain PDE1, hits give low values 0.984 | locus YGL253W, strain hxk2, hits give low values 1.03 | locus YGR135W, strain pre9, hits give low values 1.02 | locus YGR252W, strain gcn5, hits give low values 0.84 | locus YHR013C, strain ard1, hits give low values 1.06 | locus YHR027C, strain rpn1, hits give low values 1.01 | locus YHR030C, strain SLT2, hits give low values 1.02 and 0.894 | locus YHR079C, strain IRE1 (second series), hits give low values 1.02 | locus YHR079C, strain IRE1, hits give low values 0.936 | locus YHR094C, strain hxt1, hits give low values 1.03 | locus YHR129C, strain ARP1, hits give low values 1.01 | locus YHR142W, strain chs7, hits give low values 1.06 | locus YHR200W, strain rpn10, hits give low values 1.01 | locus YIL066C, strain RNR3, hits give low values 0.991 | locus YIL073C, strain SPO22, hits give low values 1.06 | locus YIL125W, strain kgd1, hits give low values 1.01 | locus YIR030C, strain dcg1, hits give low values 1.02 | locus YJL092W, strain hpr5, hits give low values 1.03 | locus YJL095W, strain BCK1 (second series), hits give low values 1.02 | locus YJL095W, strain BCK1, hits give low values 0.97 and 0.902 | locus YJL115W, strain asf1, hits give low values 1.06 | locus YJL129C, strain trk1, hits give low values 1.03 | locus YJL134W, strain LCB3, hits give low values 1.02 | locus YJL154C, strain vps35, hits give low values 1.03 | locus YJL164C, strain tpk1, hits give low values 1.02 | locus YJL166W, strain qcr8, hits give low values 1 | locus YJL168C, strain set2, hits give low values 1.02 | locus YJL187C, strain SWE1 (second series), hits give low values 0.974 | locus YJR043C, strain POL32, hits give low values 0.987
active: locus YJR066W, strain TOR1, hits give low values 0.81
